For five compounds, composite z-score and z-score results are on record in PubChem BioAssay.

Structures are written as SMILES. Active and inactive are the calls of the source. Unless noted, the rule behind the calls is not given here.

Assay [1] can be described thus: compounds binding Alexa647 anti-His antibody – biochemical, small-molecule microarray, 635 nm fluorescence, artefact control for SMM control protein annotation, primary screen (AID 1128).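 Note: score merges feature fluorescence with signal-to-noise for each printed compound spot.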 To be noted: higher = more signal.
The test system of assay [2] is Human papillomavirus type 1a E7 protein (residues 1-88). Briefly: HPV1a E7 small-molecule binders, primary screen, biochemical, small-molecule microarray, residues 1-88, 635 nm (AID 1129). As to conditions: small-molecule microarray binding, fluorescence 635 nm; higher = more signal.
Assay [3] concerns the target Focal adhesion kinase 1 (Homo sapiens) (UniProt Q05397). Briefly: PTK2 protein binding on printed compound slides – biochemical, small-molecule microarray, 635/667 nm fluorescence, BSA, DTT, primary screen (AID 1130).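 Note: composite of spot emission at 667 nm and signal to noise over triplicate slides.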 As to conditions: 635 nm fluorescence, higher = more signal.
In assay [4] the test system is Fibrinogen (Alexa647-labelled). Description: Alexa647-fibrinogen binding to printed small molecules – biochemical, small-molecule microarray, 635/667 nm fluorescence, artefact control for SMM control-protein annotation, profiling panel (AID 1131).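 Note: z-score merges 667 nm fluorescence with per-spot signal-to-noise over triplicate slides.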 As to conditions: fibrinogen-A647 binding fluorescence, higher = more signal.
The target of assay [5] is Follistatin (Homo sapiens) (UniProt P19883). Briefly: FST protein binding to printed compounds – biochemical, small-molecule microarray, 635/667 nm fluorescence, primary screen (AID 1132). To be noted: 635 nm fluorescence, higher = more signal.
Follistatin (Homo sapiens), sequence (P19883 whole entry, looked up): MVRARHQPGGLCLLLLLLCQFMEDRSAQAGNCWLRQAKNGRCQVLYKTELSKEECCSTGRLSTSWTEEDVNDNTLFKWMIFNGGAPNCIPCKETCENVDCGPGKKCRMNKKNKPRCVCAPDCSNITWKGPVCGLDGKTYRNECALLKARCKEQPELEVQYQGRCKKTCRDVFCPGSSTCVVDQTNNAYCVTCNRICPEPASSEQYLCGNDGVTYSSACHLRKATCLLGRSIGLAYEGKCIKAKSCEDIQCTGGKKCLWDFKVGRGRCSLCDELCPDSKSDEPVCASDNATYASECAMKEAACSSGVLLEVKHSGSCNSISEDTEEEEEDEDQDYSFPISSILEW
For assay [6], the target named is Fibroblast growth factor 2 (Homo sapiens) (UniProt P09038). Description: basic fibroblast growth factor binding to printed compounds – biochemical, small-molecule microarray, 635/667 nm fluorescence, primary screen (AID 1133). To be noted: FGF2, fluorescence 635/667, higher = more signal.
Fibroblast growth factor 2 (Homo sapiens), sequence (P09038 whole entry, looked up): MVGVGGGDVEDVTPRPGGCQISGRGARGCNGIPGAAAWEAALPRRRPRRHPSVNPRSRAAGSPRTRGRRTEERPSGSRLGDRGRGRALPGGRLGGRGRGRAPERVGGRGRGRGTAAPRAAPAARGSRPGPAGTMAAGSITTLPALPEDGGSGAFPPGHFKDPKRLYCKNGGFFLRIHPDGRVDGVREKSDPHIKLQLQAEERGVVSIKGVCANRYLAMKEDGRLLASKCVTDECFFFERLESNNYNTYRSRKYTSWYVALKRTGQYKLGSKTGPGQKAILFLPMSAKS
The nature of assay [7]: JC-1 mitochondrial potential readout, lung cancer cells – cell-based, A549, JC-1 fluorescence, basal, 24 h, 100 nL, profiling panel (AID 1138).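 Note: A549 lung adenocarcinoma cells under basal conditions with no added stimulus; test concentration not given here.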 As to conditions: higher = more signal.
In a further assay the test system is Lefty1. Description: Lefty1 protein binding to printed compounds – biochemical, small-molecule microarray, 635/667 nm fluorescence, primary screen (AID 1139). As to conditions: fluorescence 635/667, higher = more signal.
Assay [8] deals with wheat germ agglutinin (Triticum aestivum), Alexa647-labelled. Briefly: Alexa647-WGA lectin binding to printed small molecules – biochemical, small-molecule microarray, 635/667 nm fluorescence, artefact control for SMM control-protein annotation, profiling panel (AID 1140).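 Note: score merges 667 nm feature emission with signal to noise over triplicate slides.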 As to conditions: WGA-A647 binding, 635 nm fluorescence, higher = more signal.
The target in assay [9] is Luciferin 4-monooxygenase (Photinus pyralis) (UniProt P08659). Briefly: inhibition of purified Photinus pyralis luciferase – biochemical, luminescence, purified enzyme, 2006 set, primary screen (AID 1141).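 Note: cell-free assay with purified firefly luciferase at 100 ng per well in PBS; test concentration not given here.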 As to conditions: purified firefly luciferase, SteadyGlo luminescence, 30 min; higher = more signal, called active from +8 up or from −8 down.
Luciferin 4-monooxygenase (Photinus pyralis), sequence (P08659 whole entry, looked up): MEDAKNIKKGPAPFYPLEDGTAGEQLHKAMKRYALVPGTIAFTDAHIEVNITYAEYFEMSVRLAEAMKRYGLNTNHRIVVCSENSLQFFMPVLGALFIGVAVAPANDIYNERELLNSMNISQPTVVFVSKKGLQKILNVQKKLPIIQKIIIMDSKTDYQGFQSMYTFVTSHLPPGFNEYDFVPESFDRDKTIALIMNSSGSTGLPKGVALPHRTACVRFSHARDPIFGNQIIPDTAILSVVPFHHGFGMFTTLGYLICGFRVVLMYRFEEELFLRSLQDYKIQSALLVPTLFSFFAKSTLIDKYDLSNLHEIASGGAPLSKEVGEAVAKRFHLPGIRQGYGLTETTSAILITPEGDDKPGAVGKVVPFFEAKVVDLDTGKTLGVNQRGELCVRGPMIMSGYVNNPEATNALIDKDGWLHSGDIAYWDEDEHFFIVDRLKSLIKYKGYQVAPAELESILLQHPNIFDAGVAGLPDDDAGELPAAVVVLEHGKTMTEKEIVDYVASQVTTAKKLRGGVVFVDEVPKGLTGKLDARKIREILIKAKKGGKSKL
The subject of assay [10] is Wnt5a (protein binding on small-molecule microarray). Briefly: small molecules binding Wnt5a protein – biophysical, small-molecule microarray, 635/667 nm fluorescence, primary screen (AID 1142).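 Note: fluorescence read at 667 nm with signal to noise per printed feature.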 To be noted: 635 nm fluorescence, higher = more signal.
Assay [11] in a line: ATP-based viability of Huh7 replicon cells – cell-based, CellTiter-Glo luminescence, basal, 48 h, cytotoxicity control for HCV replication inhibitor project, primary screen (AID 1143).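 Note: Huh7 hepatoma cells carrying a hepatitis C replication reporter with no stimulus; test concentration not given here.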 To be noted: higher = more signal, called active from +8 up or from −8 down. (In general: A replicon is a self-replicating genome or part of one, used to study replication in cells.)
Assay [12] in a line: Pseudomonas biofilm growth suppression – PAO1 strain, BacTiter-Glo luminescence, LB-PBS, primary screen (AID 1144). To be noted: P. aeruginosa PAO1 biofilm, 12 h, higher = more signal.
A short description of assay [13]: basal CRE-LacZ reporter activity in PC12 – cell-based, unstimulated, primary screen (AID 1145). To be noted: no forskolin, luminescence, 4.5 h, higher = more signal, called active from +8 up or from −8 down.
Assay [14] is described as follows: forskolin-driven CRE-LacZ activity in PC12 – cell-based, CRE-LacZ reporter, forskolin-stimulated, primary screen (AID 1146).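 Note: PC12 cells with 6xCRE LacZ reporter stimulated by forskolin 10 µM; beta-galactosidase reporter signal reflecting CREB driven transcription.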 To be noted: luminescence, 4.5 h, higher = more signal, called active from +8 up or from −8 down.
The target of assay [15] is Streptavidin (Streptomyces avidinii) (UniProt P22629). Briefly: compounds binding control protein streptavidin – biophysical, small-molecule microarray, 635/667 nm fluorescence, artefact control for SMM compound annotation, primary screen (AID 1147).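 Note: signal reflects streptavidin binding to arrayed compounds as a control protein.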 As to conditions: higher = more signal.
Streptavidin (Streptomyces avidinii), sequence (P22629 whole entry, looked up): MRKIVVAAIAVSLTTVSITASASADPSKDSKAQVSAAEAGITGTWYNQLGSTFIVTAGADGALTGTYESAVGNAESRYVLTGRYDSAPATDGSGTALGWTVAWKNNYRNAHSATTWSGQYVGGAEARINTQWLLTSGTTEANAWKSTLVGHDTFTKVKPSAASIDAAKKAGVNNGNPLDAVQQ
Assay [16] is described as follows: probe aInhba binding on compound microarray – biochemical, small-molecule microarray, 635/667 nm fluorescence, primary screen (AID 1148).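 Note: score merges 667nm spot fluorescence with signal-to-noise for antibody binding to printed compounds.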 To be noted: higher = more signal.
For assay [17], the target named is Torsin-1A (Homo sapiens) (UniProt O14656). Description: TOR1A wild-type binding on microarray – cell lysate, small-molecule microarray, lysate, 635/667 nm, primary screen (AID 1149). As to conditions: COS7 hTOR1A-WT lysate, 635 nm fluorescence, higher = more signal.
Torsin-1A (Homo sapiens), sequence (O14656 whole entry, looked up): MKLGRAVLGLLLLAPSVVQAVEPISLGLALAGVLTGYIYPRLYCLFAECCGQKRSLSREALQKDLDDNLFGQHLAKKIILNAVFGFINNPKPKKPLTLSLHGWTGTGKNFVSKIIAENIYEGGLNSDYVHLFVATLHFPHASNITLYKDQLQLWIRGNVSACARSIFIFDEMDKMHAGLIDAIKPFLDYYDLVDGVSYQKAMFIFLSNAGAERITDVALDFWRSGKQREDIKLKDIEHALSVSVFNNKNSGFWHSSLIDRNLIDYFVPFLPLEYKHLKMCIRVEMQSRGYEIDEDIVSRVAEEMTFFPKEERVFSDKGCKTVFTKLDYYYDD
The target is the same in assay [18]. Briefly: torsin A mutant lysate binding on microarrays – cell lysate, small-molecule microarray, COS7 lysate, 635/667 nm fluorescence, primary screen (AID 1150).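 Note: score pools 667 nm emission and signal to noise measuring lysate protein binding.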 As to conditions: COS7 hTOR1A mutant lysate, 635 nm fluorescence, higher = more signal.
In assay [19] the test system is Sonic hedgehog protein (Shh). Description: Sonic hedgehog microarray binding compounds – biochemical, small-molecule microarray, 635/667 nm fluorescence, primary screen (AID 1151).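 Note: Shh protein binding to compounds spotted on small-molecule microarray slides; score combines spot fluorescence intensity with signal-to-noise across triplicate slides.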 To be noted: 635 nm fluorescence, higher = more signal.

Focal adhesion kinase 1 (Homo sapiens), sequence (Q05397 whole entry, looked up): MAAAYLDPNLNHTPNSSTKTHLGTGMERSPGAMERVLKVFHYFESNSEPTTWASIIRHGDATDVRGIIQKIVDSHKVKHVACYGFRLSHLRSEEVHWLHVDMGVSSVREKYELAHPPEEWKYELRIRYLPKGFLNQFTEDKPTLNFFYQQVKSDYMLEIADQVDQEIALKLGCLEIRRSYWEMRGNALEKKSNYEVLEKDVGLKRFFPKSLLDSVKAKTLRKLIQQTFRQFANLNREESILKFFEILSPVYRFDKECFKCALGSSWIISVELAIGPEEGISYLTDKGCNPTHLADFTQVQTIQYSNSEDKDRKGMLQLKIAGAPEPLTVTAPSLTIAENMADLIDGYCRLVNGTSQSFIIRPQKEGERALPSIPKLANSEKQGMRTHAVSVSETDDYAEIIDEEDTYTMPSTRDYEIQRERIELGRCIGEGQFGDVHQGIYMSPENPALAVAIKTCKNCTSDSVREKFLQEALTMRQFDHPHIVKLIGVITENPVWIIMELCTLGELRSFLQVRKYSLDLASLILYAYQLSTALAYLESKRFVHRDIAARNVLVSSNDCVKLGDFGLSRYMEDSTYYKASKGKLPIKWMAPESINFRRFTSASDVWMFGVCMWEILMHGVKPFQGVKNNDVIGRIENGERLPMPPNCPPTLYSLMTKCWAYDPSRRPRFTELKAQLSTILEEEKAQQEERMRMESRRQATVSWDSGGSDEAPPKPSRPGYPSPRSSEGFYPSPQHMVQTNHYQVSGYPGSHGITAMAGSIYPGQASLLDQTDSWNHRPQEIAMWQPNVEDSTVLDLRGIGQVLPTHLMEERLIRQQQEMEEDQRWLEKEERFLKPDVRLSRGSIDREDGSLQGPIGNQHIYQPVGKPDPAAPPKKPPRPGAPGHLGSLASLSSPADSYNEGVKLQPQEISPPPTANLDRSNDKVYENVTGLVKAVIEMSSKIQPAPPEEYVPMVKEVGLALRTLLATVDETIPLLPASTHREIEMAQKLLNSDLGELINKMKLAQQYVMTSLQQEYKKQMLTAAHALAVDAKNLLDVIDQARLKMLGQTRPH

As to `CC(C)N1C(=O)[C@@]2(Cc3ccccc31)c1ccccc1C(=O)N(Cc1ccccc1)[C@H]2c1ccc(CO)cc1`, the composite z-score in [1] is 2.84; in [2], -0.299; in [3], -0.0689; in assay [4], -0.375; in assay [5], 0.848; in assay [6], 0.203. In addition, the composite z-score was 0.13 with Lefty1; -0.622 in [8]; 0.164 in [10]; -0.439 in assay [15]; -0.119 in assay [16]; 0.291 in the assay with Torsin-1A (Homo sapiens) [17]. Besides, the composite z-score is -0.182 with Torsin-1A (Homo sapiens) [18] and 0.462 in assay [19]. Moreover, the z-score was 0.591 in assay [7]; -0.52 (inactive) in assay [9]; 0.629 (inactive) in [11]; 0.0609 (inactive) in assay [12]; -0.114 (inactive) in assay [13]; 0.467 (inactive) in assay [14].
Turning to `C=CCOC(=O)[C@H]1[C@@H]2C(=O)O[C@@H](c3ccccc3)[C@@H](c3ccccc3)N2[C@@H](c2ccc(OCCOC(=O)[C@H]3C[C@H]4C(=O)NCC(=O)N4[C@H]3c3ccc(O)cc3)cc2)[C@]12C(=O)Nc1ccccc12`, the composite z-score in assay [1] was 1.46; in [2], 1.22; in [3], 0.402; in assay [4], 0.961; in assay [5], 1.44; in assay [6], 1.46. Besides, the composite z-score stood at 1.26 in the assay with Lefty1; 0.543 in assay [8]; 0.592 in assay [10]; 0.341 in [15]; 0.615 in assay [16]; 0.603 with Torsin-1A (Homo sapiens) [17]. Moreover, the composite z-score with Torsin-1A (Homo sapiens) [18] was determined as 1.14; in assay [19], 2.22. In addition, the z-score in [7] is -1.62; in assay [9], 0.207 (inactive); in assay [11], -0.525 (inactive); in assay [12], -0.799 (inactive); in assay [13], -1.08 (inactive); in assay [14], -0.306 (inactive).
`COc1cc(Cc2cc3c(c(-c4ccccc4)n2)[Si](C(C)C)(C(C)C)OC3)cc(OC)c1OC`: the composite z-score in assay [1] was -0.753; in assay [2], -1.33; in [3] it was -0.517; in assay [4], 0.107; in assay [5], 0.0972; in assay [6] it was 0.542. In addition, the composite z-score was -0.194 with Lefty1; 0.712 in assay [8]; 0.26 in assay [10]; 1.89 in assay [15]; 0.161 in assay [16]; -0.226 with Torsin-1A (Homo sapiens) [17]. Moreover, the composite z-score is -0.141 with Torsin-1A (Homo sapiens) [18] and 0.143 in assay [19]. Moreover, the z-score in assay [7] is 0.489; in assay [9] it was -0.111 (inactive); in assay [11], -0.324 (inactive); in assay [12], -0.546 (inactive); in [13], -0.113 (inactive); in [14], -0.437 (inactive).
For `COC(=O)[C@@]1(Cc2ccc(F)cc2)[C@H]2c3cc(C(=O)N(C)C)n(CCF)c3C[C@H]2CN1C(=O)c1ccccc1`, the composite z-score in assay [1] was 1.67; in assay [2], 0.911; in assay [3], 0.0655; in assay [4], 0.911; in assay [5], -0.0051; in assay [6] it was -0.162. The composite z-score in the assay on Lefty1 is -0.45; in assay [8] it was 0.338; in assay [10], 0.101; in assay [15], 0.471; in assay [16], 0.117; with Torsin-1A (Homo sapiens) [17] it was 0.632. Moreover, the figures for the composite z-score (with Torsin-1A (Homo sapiens) [18]; in assay [19]) were 0.606 and -0.447, respectively. In addition, the z-score in assay [7] is 0.656; in assay [9] it was -1.09 (inactive); in assay [11] it was -1.56 (inactive); in [12], -0.501 (inactive); in [13] it was -0.375 (inactive); in [14], 0.25 (inactive).
As to `C=CCC(OC(C)=O)[C@@H]1[C@@H](N(Cc2ccc(-c3ccccc3)cc2)C(=O)Cc2ccc(OC)cc2)c2cc(OCCCO)ccc2N1C(=O)c1ccc2ccccc2c1` (stereo not given in full), the composite z-score in assay [1] is -0.365; in assay [2], -0.168; in [3] it was -0.0078; in assay [4], 0.186; in assay [5], 0.458; in assay [6], 0.338. Moreover, the composite z-score with Lefty1 is 0.146; in assay [8] it was 0.266; in [10], -0.0966; in [15], 1.14; in assay [16], -0.153; with Torsin-1A (Homo sapiens) [17] it was -0.137. Moreover, the results for the composite z-score (with Torsin-1A (Homo sapiens) [18]; in [19]) were -0.451 and 0.234, respectively. Moreover, the z-score is 0.865 in assay [7]; 0.161 (inactive) in [9]; -1.35 (inactive) in assay [11]; 0.832 (inactive) in assay [12]; 1.37 (inactive) in [13]; 0.385 (inactive) in assay [14].
